The structures appear in SMILES notation.

Chain of Neurogenic locus notch homolog protein 2 (Homo sapiens) (Q04721 whole entry, looked up): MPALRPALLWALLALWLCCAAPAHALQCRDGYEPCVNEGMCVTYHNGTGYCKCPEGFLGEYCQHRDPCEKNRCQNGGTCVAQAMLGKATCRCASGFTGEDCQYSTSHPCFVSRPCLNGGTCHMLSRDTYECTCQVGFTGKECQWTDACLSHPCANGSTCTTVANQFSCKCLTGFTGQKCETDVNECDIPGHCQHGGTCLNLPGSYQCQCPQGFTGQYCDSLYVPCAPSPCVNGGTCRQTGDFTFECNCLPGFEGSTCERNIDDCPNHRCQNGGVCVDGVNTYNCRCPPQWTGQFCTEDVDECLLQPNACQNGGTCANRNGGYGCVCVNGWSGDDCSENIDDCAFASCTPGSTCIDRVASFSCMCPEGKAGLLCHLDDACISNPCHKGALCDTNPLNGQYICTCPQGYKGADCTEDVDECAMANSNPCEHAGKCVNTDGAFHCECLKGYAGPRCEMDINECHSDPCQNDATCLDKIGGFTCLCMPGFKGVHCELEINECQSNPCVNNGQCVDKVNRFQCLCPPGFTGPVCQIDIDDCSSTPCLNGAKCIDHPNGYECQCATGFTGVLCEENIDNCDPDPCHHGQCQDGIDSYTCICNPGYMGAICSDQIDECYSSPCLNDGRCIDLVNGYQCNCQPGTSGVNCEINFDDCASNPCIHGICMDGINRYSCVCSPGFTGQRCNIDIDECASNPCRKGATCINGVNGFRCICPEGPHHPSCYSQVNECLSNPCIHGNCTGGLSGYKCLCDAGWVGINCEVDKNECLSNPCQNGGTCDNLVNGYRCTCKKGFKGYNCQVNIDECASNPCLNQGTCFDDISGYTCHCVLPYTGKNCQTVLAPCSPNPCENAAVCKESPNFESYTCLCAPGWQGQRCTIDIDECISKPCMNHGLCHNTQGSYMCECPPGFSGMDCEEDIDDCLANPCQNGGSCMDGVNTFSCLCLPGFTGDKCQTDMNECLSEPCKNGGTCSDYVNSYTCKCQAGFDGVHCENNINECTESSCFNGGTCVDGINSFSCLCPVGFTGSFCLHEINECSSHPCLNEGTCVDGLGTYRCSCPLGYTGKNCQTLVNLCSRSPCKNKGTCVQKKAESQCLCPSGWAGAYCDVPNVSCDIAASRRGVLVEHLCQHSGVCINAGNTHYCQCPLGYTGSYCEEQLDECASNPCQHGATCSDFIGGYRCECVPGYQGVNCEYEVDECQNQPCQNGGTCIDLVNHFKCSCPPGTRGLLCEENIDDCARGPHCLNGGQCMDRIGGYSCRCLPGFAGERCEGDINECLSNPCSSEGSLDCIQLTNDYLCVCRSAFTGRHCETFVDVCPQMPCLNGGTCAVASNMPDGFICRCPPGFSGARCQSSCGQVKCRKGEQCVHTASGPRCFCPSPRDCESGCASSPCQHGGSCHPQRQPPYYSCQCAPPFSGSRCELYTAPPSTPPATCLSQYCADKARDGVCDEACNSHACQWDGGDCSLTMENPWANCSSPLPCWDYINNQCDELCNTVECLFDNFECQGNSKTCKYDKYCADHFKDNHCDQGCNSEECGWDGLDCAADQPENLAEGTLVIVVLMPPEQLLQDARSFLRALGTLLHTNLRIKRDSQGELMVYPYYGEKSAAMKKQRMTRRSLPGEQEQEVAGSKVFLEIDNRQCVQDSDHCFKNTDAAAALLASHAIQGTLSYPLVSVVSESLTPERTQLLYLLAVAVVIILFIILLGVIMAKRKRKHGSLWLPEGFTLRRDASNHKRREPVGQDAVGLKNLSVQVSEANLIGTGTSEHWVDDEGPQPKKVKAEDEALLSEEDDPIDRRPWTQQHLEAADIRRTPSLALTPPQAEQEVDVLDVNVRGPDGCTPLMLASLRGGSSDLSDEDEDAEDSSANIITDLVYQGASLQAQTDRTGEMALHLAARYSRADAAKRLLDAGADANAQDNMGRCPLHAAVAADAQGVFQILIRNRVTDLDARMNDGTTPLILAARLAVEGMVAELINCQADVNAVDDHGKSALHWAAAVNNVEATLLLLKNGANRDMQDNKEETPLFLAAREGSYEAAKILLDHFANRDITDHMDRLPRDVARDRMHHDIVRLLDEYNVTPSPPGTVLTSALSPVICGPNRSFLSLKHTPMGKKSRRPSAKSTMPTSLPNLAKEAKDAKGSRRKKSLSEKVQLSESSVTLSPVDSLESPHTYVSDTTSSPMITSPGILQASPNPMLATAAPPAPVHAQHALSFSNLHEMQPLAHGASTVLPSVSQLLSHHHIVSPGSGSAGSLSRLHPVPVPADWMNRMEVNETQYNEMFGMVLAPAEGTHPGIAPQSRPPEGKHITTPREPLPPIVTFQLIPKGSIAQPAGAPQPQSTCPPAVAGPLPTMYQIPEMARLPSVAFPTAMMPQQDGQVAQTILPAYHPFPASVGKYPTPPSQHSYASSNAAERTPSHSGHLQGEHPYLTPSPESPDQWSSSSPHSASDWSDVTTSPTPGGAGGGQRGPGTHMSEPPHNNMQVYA

The experiment addresses Neurogenic locus notch homolog protein 2 (Homo sapiens) (UniProt Q04721). The experiment is described as follows: small molecules binding Notch2 protein – biochemical, small-molecule microarray, 635 nm fluorescence, stem cell growth factors, primary screen (AID 1073). The following applies: higher = more signal.
For the compound `CCOC(=O)C=Cc1cc(F)ccc1O`, the composite z-score is -0.0641. In turn, `[N-]=[N+]=Nc1ccccc1[C@@H]1OC(c2ccc(OCCCO)cc2)=N[C@]1(Cc1ccccc1)C(=O)NCc1ccccc1` yielded a composite z-score of 1.59. The value for `Cc1ccccc1C(O)C1C=CC2C(=O)NC(=O)C2N1Nc1ccc(Cl)cc1Cl` (stereo not given) was 1.48. The value for `COc1ccc([Si](C)(C)[C@H]2[C@H](CCO)O[C@@]3(C(=O)N(Cc4ccccc4)c4ccc(N5CCOC5=O)cc43)[C@@H]2C)cc1` was 0.591; that for `COCC1C2CC[C@H]3C(OCc4ccc(OC)cc4)OC[C@]4(C)[C@H]3C2=C(CN4C(=O)OC(C)(C)C)[C@H](C)C1COC` (stereo not given in full) was 1.72. The value for `COCCOC(=O)N1C(=O)[C@@]2(c3cc(C#CC4(O)CCCCCC4)ccc31)[C@H](C(=O)N1CCN(c3ncccn3)CC1)[C@H]1C(=O)O[C@H](c3ccccc3)[C@H](c3ccccc3)N1[C@@H]2c1ccccc1OCCO` was 1.08; that for `COc1ccc(C(=O)Nc2cccc(CN3C(=O)[C@@]4(O[C@@H](CC(=O)N(CCO)Cc5ccccc5)[C@H]([Si](C)(C)c5ccc(OC)cc5)[C@H]4C)c4ccccc43)c2)cc1` was -0.342. Compound `COCCOC(=O)N1C(=O)[C@@]2(c3cc(C#CCNC(N)=O)ccc31)[C@H](c1ccc(O)cc1)N1[C@H](c3ccccc3)[C@H](c3ccccc3)OC(=O)[C@H]1[C@@H]2C(N)=O` gave a composite z-score of -2.04. Under `O=C1C2C=CC(C(O)c3cccc(O)c3)N(Nc3ccccc3)C2C(=O)N1c1ccccc1` (stereo not given) stands 1.08; under `COc1ccc([Si](C)(C)[C@@H]2[C@@H](CC(=O)N3Cc4ccccc4C[C@H]3CO)O[C@]3(C(=O)N(c4ccccc4)c4ccccc43)[C@H]2C)cc1`, 0.627.

As to `COc1ccc(C(O)C2C=CC3C(=O)N(c4ccccc4)C(=O)C3N2Nc2ccccc2F)cc1` (stereo not given), the composite z-score came out at 1.4. In the case of `COCCOC(=O)N1C(=O)[C@@]2(c3cc(C#CCC(C(=O)OC)C(=O)OC)ccc31)[C@H](c1ccc(O)cc1)N1[C@H](c3ccccc3)[C@H](c3ccccc3)OC(=O)[C@H]1[C@@H]2C(=O)NC[C@H](O)c1ccccc1`, the composite z-score worked out at 0.147.

The compound `COCC(=C=CC[C@H](O)c1cccc(OCCO)c1)C[C@H](O)COCc1ccccc1` gave a composite z-score of 0.276. The value for `C=C(C)[C@@H]1CC=C(C(O)C2C=CC3C(=O)N(c4ccccc4)C(=O)C3N2Nc2ccc(C#N)cc2)CC1` (stereo not given in full) was 1.65; that for `COc1ccc(NC(=O)O[C@H]2[C@@H]3OC(=O)[C@H](Cc4cccc(Br)c4)C/C=C/C[C@@H](Cc4cccc(Br)c4)C(=O)O[C@H]3[C@@H](OC)O[C@@H]2CO)cc1` was 0.935; that for `C=C(/C(=C/C[C@H](OC(=O)c1ccncc1)c1cccc(OCCO)c1)c1cnc2ccccc2c1)C(C)C` was 1.41. The value for `CS(=O)(=O)CCOC(=O)C1=CC(CCCO)=CC(C2CC2)N(Cc2cccc(OC(F)(F)F)c2)C=C1C(=O)OCCS(C)(=O)=O` (stereo not given) was -0.116; that for `NC(=O)[C@H]1[C@@H]2C(=O)O[C@@H](c3ccccc3)[C@@H](c3ccccc3)N2[C@@H](c2ccc(O)cc2)[C@]12C(=O)Nc1ccc(C#CC3=CCCCC3)cc12` was -0.734. Regarding `[N-]=[N+]=NCc1ccccc1[C@@H]1OC(c2ccc(OCCCO)cc2)=N[C@]1(Cc1ccccc1)C(=O)NCCN1CCOCC1`, the composite z-score was 1.4. Under `COc1cc(C(O)C2C=CC3C(=O)N(Cc4ccccc4)C(=O)C3N2n2cnnc2)cc(OC)c1OC` (stereo not given) stands 1.49; under `C=CCN1C(=O)[C@@]2(O[C@@H](CCO)[C@H]([Si](C)(C)c3ccc(OC)cc3)[C@H]2C)c2cc(N3CCOC3=O)ccc21`, 0.165; under `CC(C)[C@H]1NC(=O)[C@@]23C(=O)N[C@@H](Cc4ccccc4)C2[C@H](C)[C@@]2(C)O[C@H]2C3/C=C/C/C=C\CNC(=O)[C@H](Cc2ccccc2)NC1=O` (stereo not given in full), 0.878. Under `O=C1C2C=CC(C(O)c3ccco3)N(Nc3ccccc3)C2C(=O)N1c1ccccc1` (stereo not given) stands -0.331; under `CC(C)C[C@@H]1NC(=O)[C@@]23C(=O)N[C@@H](Cc4ccccc4)C2[C@H](C)[C@@]2(C)O[C@H]2C3/C=C/C/C=C\CNC(=O)[C@@H](C)NC1=O` (stereo not given in full), -0.211. Under `CCN(CC)c1ccc(N2CC=CC34O[C@@H]5/C=C\CCC(C)OC(=O)C5[C@H]3C(=O)N(C(C)CO)[C@@H]4C2=O)cc1` (stereo not given in full) stands -1.06; under `CO[C@H]1O[C@H](CO)[C@@H](OC(=O)c2ccc(Br)cc2)[C@@H]2OC(=O)[C@H](Cc3ccccc3)C/C=C/C[C@@H](Cc3ccccc3)C(=O)O[C@@H]12`, 0.496.

In turn, `CC(C)C(CO)N1C(=O)[C@@H]2[C@H]3C(=O)OCC=C[C@H]3OC23C=CCN(C(C)(C)C)C(=O)[C@@H]13` (stereo not given in full) gave a composite z-score of -0.456. Take `[N-]=[N+]=Nc1ccccc1C[C@]1(C(=O)O)N=C(c2ccc(OCCCO)cc2)O[C@H]1c1ccccc1N=[N+]=[N-]`: the composite z-score was 1.23. For `C=C(/C(=C/C[C@@H](OC(=O)c1ccncc1)c1cccc(OCCO)c1)c1cnc2ccccc2c1)C(C)C`, the composite z-score amounted to 1.22. In the case of `CCCNC(=O)[C@@]1(Sc2ccc(C)cc2)CC(=O)N(C(C)C)[C@@H]1c1ccc(CO)cc1I`, the composite z-score was -1.06. The value for `C=CCNC(=O)[C@@H]1[C@H]2C(=O)O[C@H](c3ccccc3)[C@H](c3ccccc3)N2[C@H](c2ccc(OCCO)cc2)[C@@]12C(=O)N(C(=O)OCCOC)c1ccc(C#CCCO)cc12` was 1.33; that for `CCCCCCCCCCC(O)C1C=CC2C(=O)N(c3ccccc3)C(=O)C2N1Nc1ccccc1F` (stereo not given) was -0.503; that for `COC(=O)C1N=C(c2ccc(OCCCO)cc2)N(c2ccccc2)O1` (stereo not given) was 1.54. Under `COC(=O)[C@@]1(Cc2ccc(F)cc2)[C@H]2c3cc(C(=O)N4CCCC4)n(C)c3C[C@H]2CN1C(=O)c1ccccc1` stands 1.69. The value for `O=C1C2C=CC(C(O)C=Cc3ccc([N+](=O)[O-])cc3)N(Nc3ccccc3)C2C(=O)N1c1ccccc1` (stereo not given) was 1.59.

The values are drawn from PubChem BioAssay.
